Targets with a hit are over-represented here; the source holds about 7,900 in all. About 0.6% of all pairs of compound and target were hits. A number with no mark means an inactive call.
Assays:
Assay in all cases: log2 fold change, soluble protein after heating vs DMSO (PISA); higher = thermal stabilisation; K562 cells, 10 uM, 30 min; active = over 0.2 and 3.5 SD of the protein, either way, in both replicates (recomputed)
[1] = compound: NC(=O)Nc1cc(-c2cccc(F)c2)sc1C(=O)N[C@H]1CCCNC1
Procedure, shortened: (§1)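 Aliquots of K562 cells (2×10^6 cells/mL) treated with 10 μM compound for 30 min were heated for 3 min over 48°C-58°C. After pooling and extraction in PBS with 0.5% NP-40 at 4°C, soluble protein from a 21,000xg, 90 min spin was quantified by TMTpro 16plex LC-MS/MS with channel sums equalised. Thermal stability is expressed against control samples, from duplicates, as a log2 fold change.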

[2] = compound: NC(=O)c1cnc(N[C@@H]2CCCC[C@@H]2N)nc1Nc1cccc(-n2nccn2)c1
Procedure, shortened: as §1

[3] = compound: NC1(c2ccc(-c3nc4ccn5c(=O)[nH]nc5c4cc3-c3ccccc3)cc2)CCC1
Procedure, shortened: as §1

[4] = compound: NCC(=O)Nc1ccc(-n2nc(C(F)(F)F)cc2-c2ccc3c(ccc4ccccc43)c2)cc1
Procedure, shortened: as §1

entinostat = compound: Nc1ccccc1NC(=O)c1ccc(CNC(=O)OCc2cccnc2)cc1 [entinostat]
Procedure, shortened: as §1

vorinostat = compound: O=C(CCCCCCC(=O)Nc1ccccc1)NO [vorinostat]
Procedure, shortened: as §1

citarinostat = compound: O=C(CCCCCCNC(=O)c1cnc(N(c2ccccc2)c2ccccc2Cl)nc1)NO [citarinostat]
Procedure, shortened: as §1

silmitasertib = compound: O=C(O)c1ccc2c(c1)nc(Nc1cccc(Cl)c1)c1ccncc12 [silmitasertib]
Procedure, shortened: as §1

[5] = compound: O=C1NC(=O)C(c2cnc3ccccn23)=C1c1cn2c3c(cc(F)cc13)CN(C(=O)N1CCCCC1)CC2
Procedure, shortened: as §1

[6] = compound: c1cc(OCCN2CCCCC2)cc(-c2n[nH]c3ccc(-c4nnc[nH]4)cc23)c1
Procedure, shortened: as §1

entospletinib = compound: c1cn2cc(-c3ccc4cn[nH]c4c3)nc(Nc3ccc(N4CCOCC4)cc3)c2n1 [entospletinib]
Procedure, shortened: as §1

Sequence of UniProt Q8WUK0 (Q8WUK0 whole entry, looked up): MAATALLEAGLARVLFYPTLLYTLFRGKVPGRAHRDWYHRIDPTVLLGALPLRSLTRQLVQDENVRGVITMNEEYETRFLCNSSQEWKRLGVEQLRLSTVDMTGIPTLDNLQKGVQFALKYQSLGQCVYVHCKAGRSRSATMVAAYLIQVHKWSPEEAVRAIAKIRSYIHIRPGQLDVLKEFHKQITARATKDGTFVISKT
Sequence of UniProt Q9NTI5 (Q9NTI5 whole entry, looked up): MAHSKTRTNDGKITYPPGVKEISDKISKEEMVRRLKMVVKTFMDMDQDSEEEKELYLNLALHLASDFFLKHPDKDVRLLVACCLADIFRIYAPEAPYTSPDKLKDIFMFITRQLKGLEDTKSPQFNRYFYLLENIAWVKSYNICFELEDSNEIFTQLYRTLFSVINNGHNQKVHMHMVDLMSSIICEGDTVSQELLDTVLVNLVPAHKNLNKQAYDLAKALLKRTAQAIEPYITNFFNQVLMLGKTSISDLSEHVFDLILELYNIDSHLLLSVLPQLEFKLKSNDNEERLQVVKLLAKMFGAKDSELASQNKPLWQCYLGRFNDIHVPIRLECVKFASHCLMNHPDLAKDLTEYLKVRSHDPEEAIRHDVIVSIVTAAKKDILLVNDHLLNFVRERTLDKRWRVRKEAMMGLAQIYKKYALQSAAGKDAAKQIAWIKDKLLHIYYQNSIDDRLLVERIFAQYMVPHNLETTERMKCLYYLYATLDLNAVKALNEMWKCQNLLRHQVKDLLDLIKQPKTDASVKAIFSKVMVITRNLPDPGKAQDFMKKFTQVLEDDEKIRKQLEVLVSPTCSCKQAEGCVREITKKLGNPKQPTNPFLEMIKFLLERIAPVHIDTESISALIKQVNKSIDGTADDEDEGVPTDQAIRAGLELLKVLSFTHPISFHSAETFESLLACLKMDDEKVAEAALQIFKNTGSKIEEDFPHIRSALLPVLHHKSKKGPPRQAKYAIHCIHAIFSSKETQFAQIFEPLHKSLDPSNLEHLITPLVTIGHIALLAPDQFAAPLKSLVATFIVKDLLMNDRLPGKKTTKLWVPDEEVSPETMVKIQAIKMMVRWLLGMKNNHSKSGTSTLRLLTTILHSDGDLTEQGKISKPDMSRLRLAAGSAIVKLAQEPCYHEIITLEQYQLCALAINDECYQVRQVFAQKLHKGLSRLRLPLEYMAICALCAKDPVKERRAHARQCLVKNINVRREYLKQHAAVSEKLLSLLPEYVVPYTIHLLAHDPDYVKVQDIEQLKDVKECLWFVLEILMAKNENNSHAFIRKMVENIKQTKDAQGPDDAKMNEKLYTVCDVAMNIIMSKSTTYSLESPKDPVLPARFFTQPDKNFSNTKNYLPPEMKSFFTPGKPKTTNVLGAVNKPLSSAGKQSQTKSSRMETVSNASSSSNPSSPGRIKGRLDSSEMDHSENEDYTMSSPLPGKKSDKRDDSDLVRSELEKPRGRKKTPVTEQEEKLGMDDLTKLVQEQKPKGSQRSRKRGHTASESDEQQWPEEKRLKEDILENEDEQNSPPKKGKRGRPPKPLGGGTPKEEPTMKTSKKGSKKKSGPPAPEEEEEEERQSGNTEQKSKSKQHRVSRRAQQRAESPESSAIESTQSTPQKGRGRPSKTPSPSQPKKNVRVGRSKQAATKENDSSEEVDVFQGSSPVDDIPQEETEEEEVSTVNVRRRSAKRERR
Sequence of UniProt O00231 (O00231 whole entry, looked up): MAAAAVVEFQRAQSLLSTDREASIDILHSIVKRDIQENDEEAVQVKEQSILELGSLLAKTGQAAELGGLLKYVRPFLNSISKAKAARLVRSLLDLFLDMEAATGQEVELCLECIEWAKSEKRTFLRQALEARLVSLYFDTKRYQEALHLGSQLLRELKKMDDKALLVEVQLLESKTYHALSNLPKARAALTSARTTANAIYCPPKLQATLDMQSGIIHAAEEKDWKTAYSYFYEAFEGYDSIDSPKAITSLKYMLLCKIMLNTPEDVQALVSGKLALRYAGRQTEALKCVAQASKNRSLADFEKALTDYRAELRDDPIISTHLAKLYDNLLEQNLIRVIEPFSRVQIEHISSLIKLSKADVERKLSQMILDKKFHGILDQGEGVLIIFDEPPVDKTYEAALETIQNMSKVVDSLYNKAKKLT
Sequence of UniProt Q8NCC3 (Q8NCC3 whole entry, looked up): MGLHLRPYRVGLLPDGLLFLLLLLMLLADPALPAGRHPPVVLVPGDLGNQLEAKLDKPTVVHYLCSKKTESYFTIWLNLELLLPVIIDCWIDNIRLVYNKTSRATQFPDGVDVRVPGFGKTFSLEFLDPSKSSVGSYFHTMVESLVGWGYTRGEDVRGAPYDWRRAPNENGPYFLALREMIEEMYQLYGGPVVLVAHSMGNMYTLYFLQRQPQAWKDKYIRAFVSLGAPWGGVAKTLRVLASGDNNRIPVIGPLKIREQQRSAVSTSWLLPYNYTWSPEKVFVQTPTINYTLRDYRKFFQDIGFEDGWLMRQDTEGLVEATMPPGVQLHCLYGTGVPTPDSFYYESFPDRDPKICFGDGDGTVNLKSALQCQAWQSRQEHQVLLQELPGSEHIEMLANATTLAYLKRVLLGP
Sequence of UniProt P49643 (P49643 whole entry, looked up): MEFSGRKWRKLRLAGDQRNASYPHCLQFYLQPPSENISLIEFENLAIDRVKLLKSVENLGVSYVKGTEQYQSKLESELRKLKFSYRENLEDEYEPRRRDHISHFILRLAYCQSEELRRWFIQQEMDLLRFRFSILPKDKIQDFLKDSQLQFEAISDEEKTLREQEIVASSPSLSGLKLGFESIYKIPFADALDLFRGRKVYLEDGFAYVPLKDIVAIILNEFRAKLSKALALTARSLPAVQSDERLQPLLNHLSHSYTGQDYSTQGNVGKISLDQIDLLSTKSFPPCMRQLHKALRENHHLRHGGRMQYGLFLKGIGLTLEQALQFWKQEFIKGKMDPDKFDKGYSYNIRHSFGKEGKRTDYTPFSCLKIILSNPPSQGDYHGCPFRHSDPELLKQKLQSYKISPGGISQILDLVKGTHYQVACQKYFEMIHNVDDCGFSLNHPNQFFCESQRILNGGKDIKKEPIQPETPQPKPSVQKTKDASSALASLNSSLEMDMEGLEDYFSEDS
Sequence of UniProt Q99575 (Q99575 whole entry, looked up): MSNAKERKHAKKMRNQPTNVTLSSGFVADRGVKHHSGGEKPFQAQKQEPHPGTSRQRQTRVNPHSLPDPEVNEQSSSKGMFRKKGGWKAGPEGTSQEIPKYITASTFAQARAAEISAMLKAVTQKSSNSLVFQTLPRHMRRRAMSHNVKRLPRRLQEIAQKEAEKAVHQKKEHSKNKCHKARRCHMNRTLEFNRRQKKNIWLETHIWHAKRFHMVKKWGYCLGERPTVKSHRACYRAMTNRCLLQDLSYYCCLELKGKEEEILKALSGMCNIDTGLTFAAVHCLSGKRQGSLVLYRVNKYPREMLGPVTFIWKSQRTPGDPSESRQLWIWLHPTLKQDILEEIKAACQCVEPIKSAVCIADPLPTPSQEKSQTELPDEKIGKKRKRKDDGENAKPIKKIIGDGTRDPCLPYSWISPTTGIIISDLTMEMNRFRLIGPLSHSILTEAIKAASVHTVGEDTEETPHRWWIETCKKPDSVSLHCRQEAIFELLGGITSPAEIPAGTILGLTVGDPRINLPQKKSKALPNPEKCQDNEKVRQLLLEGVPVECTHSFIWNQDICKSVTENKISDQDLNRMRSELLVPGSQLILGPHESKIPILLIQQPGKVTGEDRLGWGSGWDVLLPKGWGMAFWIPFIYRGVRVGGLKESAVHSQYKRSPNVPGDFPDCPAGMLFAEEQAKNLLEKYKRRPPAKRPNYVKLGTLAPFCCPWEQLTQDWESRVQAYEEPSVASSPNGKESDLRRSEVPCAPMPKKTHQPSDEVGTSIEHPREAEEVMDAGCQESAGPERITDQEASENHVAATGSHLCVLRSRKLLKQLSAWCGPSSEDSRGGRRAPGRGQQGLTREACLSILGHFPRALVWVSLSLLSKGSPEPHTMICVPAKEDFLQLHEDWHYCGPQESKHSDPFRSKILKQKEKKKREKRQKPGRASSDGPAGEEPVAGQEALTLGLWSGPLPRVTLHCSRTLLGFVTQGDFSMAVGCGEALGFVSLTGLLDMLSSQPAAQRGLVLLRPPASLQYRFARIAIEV
Sequence of UniProt P13861 (P13861 whole entry, looked up): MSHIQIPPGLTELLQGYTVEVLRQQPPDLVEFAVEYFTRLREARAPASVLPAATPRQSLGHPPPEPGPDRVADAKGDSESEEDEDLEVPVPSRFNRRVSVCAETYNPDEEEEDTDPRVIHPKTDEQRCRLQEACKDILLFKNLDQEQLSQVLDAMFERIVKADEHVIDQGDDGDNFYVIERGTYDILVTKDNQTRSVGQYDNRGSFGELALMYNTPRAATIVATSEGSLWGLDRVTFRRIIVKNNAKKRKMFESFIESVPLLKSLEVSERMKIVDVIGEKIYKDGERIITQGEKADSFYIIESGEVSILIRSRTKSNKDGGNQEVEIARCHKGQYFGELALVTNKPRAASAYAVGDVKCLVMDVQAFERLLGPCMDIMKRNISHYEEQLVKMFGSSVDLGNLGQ
Sequence of UniProt Q8N8N7 (Q8N8N7 whole entry, looked up): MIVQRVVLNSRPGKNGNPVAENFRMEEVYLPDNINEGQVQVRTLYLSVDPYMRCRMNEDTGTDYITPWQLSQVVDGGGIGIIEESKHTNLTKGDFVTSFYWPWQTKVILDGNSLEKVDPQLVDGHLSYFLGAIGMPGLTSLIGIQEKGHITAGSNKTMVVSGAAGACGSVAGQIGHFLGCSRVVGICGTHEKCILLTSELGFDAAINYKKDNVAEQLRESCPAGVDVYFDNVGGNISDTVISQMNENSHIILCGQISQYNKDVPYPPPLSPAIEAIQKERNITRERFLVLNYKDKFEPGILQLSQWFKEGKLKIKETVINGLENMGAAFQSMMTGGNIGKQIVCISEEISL
Sequence of UniProt Q9Y2Y1 (Q9Y2Y1 whole entry, looked up): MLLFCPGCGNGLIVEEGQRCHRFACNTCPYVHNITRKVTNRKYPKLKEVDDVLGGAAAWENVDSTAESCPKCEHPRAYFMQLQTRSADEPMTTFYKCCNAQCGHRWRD
Sequence of UniProt P06454 (P06454 whole entry, looked up): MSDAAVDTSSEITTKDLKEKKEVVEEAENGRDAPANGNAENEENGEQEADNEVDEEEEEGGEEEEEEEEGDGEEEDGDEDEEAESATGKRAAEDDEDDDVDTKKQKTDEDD

Target	log2 fold change [1]	log2 fold change [2]	log2 fold change [3]	log2 fold change [4]	log2 fold change (entinostat)	log2 fold change (vorinostat)	log2 fold change (citarinostat)	log2 fold change (silmitasertib)	log2 fold change [5]	log2 fold change [6]	log2 fold change (entospletinib)
PIP4P1 isoform 2 (UniProt Q86T03)	0.012	0.086	-0.326	0.095	0.042	-0.019	0.01	0.054	0.043	-0.031	0.028
RAB11FIP1 (UniProt Q6WKZ4)	0.019	-0.121	-0.086	-0.009	0.041	0.091	0.065	0.016	0	-0.07	-0.018
PPP1CA (UniProt P62136)	-0.036	-0.051	-0.019	-0.02	-0.012	-0.023	0.034	0	0.007	-0.045	0.037
PRKCA (UniProt P17252)	-0.085	-0.134	-0.181	-0.029	0.057	0.117	0.028	-0.045	-0.205	-0.091	-0.054
PRKAA1 isoform 2 (UniProt Q13131)	-0.141	-0.009	-0.049	-0.007	0.002	0.052	0.044	-0.006	-0.007	-0.056	-0.015
PNPLA8 (UniProt Q9NP80)	-0.035	0.007	-0.038	-0.038	-0.031	0.111	0.049	-0.036	-0.017	-0.052	-0.015
PPP2R5C isoform 4 (UniProt Q13362)	-0.035	0.079	-0.064	-0.065	0.012	-0.033	0.055	-0.015	-0.022	0.058	-0.023
PATL1 (UniProt Q86TB9)	0.054	-0.213	-0.047	-0.025	0.052	0.106	0.02	0.04	0.069	-0.093	0.076
POLR3K (UniProt Q9Y2Y1)	0.045	0.007	0.057	0.057	0.009	-0.003	-0.025	0.013	-0.028	0.025	0.113
PEF1 (UniProt Q9UBV8)	-0.029	-0.026	-0.219	-0.036	0.128	0.01	0.045	0.028	-0.103	-0.02	0.023
PTPA (UniProt A6PVN8)	-0.015	-0.057	-0.062	-0.003	-0.04	0.099	-0.098	0.266	0.05	-0.05	-0.004
PI4K2A (UniProt Q9BTU6)	0.033	0.204	-0.152	-0.05	-0.013	0.039	0.072	-0.012	-0.05	0.003	-0.011
POLR2I (UniProt P36954)	-0.025	0.115	0.102	0.067	0.114	-0.243	-0.09	0.028	-0.091	-0.005	0.306
PHAX (UniProt Q9H814)	0.008	-0.084	-0.003	0.013	-0.022	-0.006	0.041	0.092	0.046	-0.029	-0.005
PRKAB2 (UniProt O43741)	0.204	0.248	-0.077	0.162	0.186	0.099	-0.1	0.031	0.121	-0.47	-0.12
PTP4A1 (UniProt Q93096)	-0.035	-0.202	-0.007	0.016	0.039	-0.029	0.063	-0.001	-0.075	0.059	0
PPT2 isoform 3 (UniProt Q9UMR5)	0.035	0.008	-0.15	0.017	0.02	0.063	0.015	0.018	0.029	0.034	-0.04
PPIL2 (UniProt Q13356)	-0.069	-0.058	-0.077	-0.1	0.059	0.063	0.065	0.083	-0.07	-0.014	-0.027
PSMC5 (UniProt P62195)	0.034	-0.001	0.007	0.054	-0.021	-0.004	-0.021	-0.005	0.063	-0.075	0.005
POP1 (UniProt Q99575)	0.072	0.025	0.03	0.045	-0.019	-0.013	-0.003	-0.011	0.038	-0.128	0.027
PTGR2 (UniProt Q8N8N7)	-0.039	-0.077	0.123	-0.164	-0.05	-0.149	0.009	-0.011	0.611 (active)	0.231	0.043
POLR2K (UniProt P53803)	-0.04	-0.107	0.017	0.053	-0.01	-0.156	0.13	0.097	0.002	-0.474 (active)	0.24
PRKAR2A (UniProt P13861)	-0.502 (active)	-0.071	-0.002	-0.039	0.025	-0.012	0.002	0.051	0.002	-0.028	0.088
POMK (UniProt Q9H5K3)	0	0.058	-0.173	-0.044	0.045	0.04	0.105	0.101	0.017	-0.303	-0.293 (active)
PLA2G15 (UniProt Q8NCC3)	0.06	-0.042	-0.023	0.001	0.056	0.073	0.279 (active)	0.076	-0.074	-0.008	-0.063
PDS5B (UniProt Q9NTI5)	-0.07	-0.12	-0.043	-0.167	-0.036	-0.043	0.046	0.027	-0.08	0.03	-0.055
PTPMT1 (UniProt Q8WUK0)	-0.087	-0.264	-0.263	-0.166	0.073	0.049	0.014	0.032	-0.015	-0.082	-0.018
PRPF38A (UniProt Q8NAV1)	-0.039	-0.015	-0.105	-0.006	0.004	0.002	0.152	-0.212	0.095	-0.122	0.036

Target	log2 fold change [1]	log2 fold change [2]	log2 fold change [3]	log2 fold change [4]	log2 fold change (entinostat)	log2 fold change (vorinostat)	log2 fold change (citarinostat)	log2 fold change (silmitasertib)	log2 fold change [5]	log2 fold change [6]	log2 fold change (entospletinib)
PIGT (UniProt Q969N2)	-0.01	-0.002	-0.077	-0.002	0.018	0.05	0.04	0	-0.01	-0.089	-0.018
PRKAB1 (UniProt Q9Y478)	-0.015	0.186	-0.015	0.035	0.056	0.063	0.089	0	-0.036	-0.067	-0.145
PSMD11 (UniProt O00231)	0.048	0.04	-0.016	0.061	-0.012	0.027	-0.001	-0.028	0.071	-0.092	0.017
PURA (UniProt Q00577)	0.015	0.105	0.377	0.036	-0.085	-0.079	-0.141	0.248	0.185	-0.114	0.176
PRIM2 (UniProt P49643)	-0.035	-0.141	-0.16	-0.061	0.058	0.098	0.135	0.033	-0.096	-0.018	0
POLR2A (UniProt P24928)	-0.057	0.121	-0.049	-0.094	0.049	-0.067	-0.062	0.086	0.059	-0.05	0.162
PTMA (UniProt P06454)	0.279	0.2	0.217	0.157	0.052	-0.026	-0.018	-0.628 (active)	0.021	0.099	0.047
PPIL4 (UniProt Q8WUA2)	-0.021	-0.085	0.002	-0.071	0.011	0.016	0.033	-0.005	-0.005	-0.1	0.035
PSMC3 (UniProt P17980)	0.014	-0.011	0.046	0.078	-0.024	-0.017	-0.053	-0.018	0.049	-0.092	0
PDE12 (UniProt Q6L8Q7)	-0.036	0.07	-0.069	-0.008	0.017	-0.003	0.044	-0.014	-0.089	0.047	-0.033
POGLUT1 (UniProt Q8NBL1)	-0.043	-0.057	-0.008	-0.102	-0.01	0.112	-0.058	0	0.019	-0.05	0.06
POLR1A (UniProt O95602)	0.044	0.012	-0.208	0.172	-0.012	0.098	0.018	0.033	0.036	0.045	-0.057
PRKACA (UniProt P17612)	0.097	0.048	-0.132	-0.025	-0.019	0.02	0.023	-0.051	0.05	-0.067	0.007
PTRH2 (UniProt Q9Y3E5)	-0.061	0.018	-0.001	0.004	-0.016	-0.002	0.047	0.007	-0.089	0.005	0.019
PSMC1 (UniProt P62191)	0.011	0.029	0.014	0.043	-0.013	-0.013	-0.032	0.001	0.026	-0.047	0.006
PCBP2 isoform 3 (UniProt Q15366)	0.001	-0.074	-0.102	-0.088	0.062	0.099	0.104	0.019	-0.015	-0.023	0.009
PCK2 (UniProt Q16822)	0	0	-0.029	-0.013	0.005	0.004	0.013	-0.025	-0.148	-0.032	-0.057
PGGHG (UniProt Q32M88)	-0.036	-0.155	-0.051	0.083	-0.033	0.019	-0.009	0.073	-0.076	0.058	0.023
PSMD7 (UniProt P51665)	-0.04	0.001	-0.035	0.029	-0.049	-0.002	-0.048	0.016	0.051	-0.089	0.064
PITRM1 isoform 2 (UniProt Q5JRX3)	0.116	-0.077	-0.051	-0.061	0.097	0.089	0.104	-0.045	0.05	0.096	-0.103
PBK (UniProt Q96KB5)	-0.1	-0.045	-0.098	-0.088	0.095	0.154	0.119	0.157	0.02	-0.011	0.109
PPP4R3B (UniProt Q5MIZ7)	-0.068	-0.082	-0.069	-0.079	0.047	0.089	0.086	0.077	-0.1	0.087	-0.064
PSMD5 (UniProt Q16401)	-0.001	0.009	-0.094	-0.009	0.01	0.008	0.033	0.038	-0.032	-0.009	0.017
PUM1 isoform 3 (UniProt Q14671)	0	-0.032	-0.082	-0.015	0.034	0.108	-0.008	0.01	-0.028	-0.007	0.045
PSMD13 (UniProt Q9UNM6)	-0.049	0.015	-0.044	0.006	-0.018	0.001	-0.017	0.033	0.044	-0.108	0.049
PSMB4 (UniProt P28070)	0.029	-0.01	0.068	0.01	-0.036	-0.019	0.008	0.002	0.022	-0.014	-0.009
PPID (UniProt Q08752)	-0.073	-0.075	-0.093	-0.065	0.049	0.108	0.108	0.095	-0.028	0	0.019

Source: the supplement of paper PMC10849652
